Data taken from PubChem BioAssay (Tox21).
Inconclusive results are not listed. Entries that show only a call come without a potency. Values without a mark were called inactive. Activity calls are given as the source filed them. The call rests on the fitted dose curve.
Potency means the concentration at half of the fitted maximal effect.

Each compound was assayed against Muscarinic acetylcholine receptor M1 (Homo sapiens) (UniProt P11229) (assay: Cholinergic receptor muscarinic 1 (CHRM1) small molecule antagonists, cell-based qHTS assay (AID 1963588; further: nearly all actives have a fitted effect of over 40% in size)). Conditions: CHRM1-CHO antagonist mode, calcium flux fluorescence; series mostly up to 61.5 µM.
Sequence of Muscarinic acetylcholine receptor M1 (Homo sapiens) (P11229 whole entry, looked up): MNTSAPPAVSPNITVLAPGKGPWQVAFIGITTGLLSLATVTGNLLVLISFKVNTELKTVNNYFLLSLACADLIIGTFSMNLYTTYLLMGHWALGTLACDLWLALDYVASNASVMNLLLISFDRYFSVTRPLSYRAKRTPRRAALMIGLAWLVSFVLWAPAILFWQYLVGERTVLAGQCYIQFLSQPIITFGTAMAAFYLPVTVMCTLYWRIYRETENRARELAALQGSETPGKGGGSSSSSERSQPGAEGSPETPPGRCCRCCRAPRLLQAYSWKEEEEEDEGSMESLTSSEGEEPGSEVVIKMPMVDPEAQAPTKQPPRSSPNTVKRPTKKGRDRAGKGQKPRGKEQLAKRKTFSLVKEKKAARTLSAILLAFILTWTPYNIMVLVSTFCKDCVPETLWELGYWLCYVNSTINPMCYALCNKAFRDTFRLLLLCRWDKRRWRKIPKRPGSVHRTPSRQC
Method in brief: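 Compounds were tested at 15 concentrations in three independent runs. Dye-loaded CHRM1-CHO cells were exposed 5 min at room temperature before stimulation by acetylcholine added at 50nM. Intracellular calcium was read kinetically on FDSS for 3 min.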
`COc1ccc(C(=O)/C(Br)=C\C(=O)O)cc1` was tested, and the Potency was “inactive”.
With `COc1ccc(-c2cc(=S)ss2)cc1` the Potency was “inactive”.
With `O=C(CCCCCCC(=O)Nc1ccccc1)NO` the Potency was “inactive”.
In the case of `c1cc(CN2CCCCC2)cc(OCCCNc2nc3ccccc3s2)c1`, the Potency is reported as 5.79 µM (active).
For `O=c1[nH]c2ccccc2n1CCCN1CCN(C(c2ccccc2)c2ccccc2)CC1`, the Potency was “inactive”.
`Cc1ccc(O)c(C(C)(C)C)c1` was tested, and the Potency was “inactive”.
With `COc1cc(Nc2c(C#N)cnc3cc(OCCCN4CCN(C)CC4)c(OC)cc23)c(Cl)cc1Cl` the Potency was “inactive”.
Work on `N[C@@H](C(=O)N[C@@H]1C(=O)N2C(C(=O)O)=C(Cl)CS[C@H]12)c1ccccc1` yielded an activity, negative = inhibition of 6.01% [at 5.58 µM].
With `CCCC(=O)O[C@]1(C(=O)CCl)[C@@H](C)C[C@H]2[C@@H]3CCC4=CC(=O)C=C[C@]4(C)[C@@]3(F)C(=O)C[C@@]21C` the Potency was “inactive”.
In the case of `Cc1cccc(O)c1N`, the Potency is reported as “inactive”.
With `CCN(CC)c1ccc(C(=C2C=CC(=[N+](CC)CC)C=C2)c2cc(S(=O)(=O)O)ccc2S(=O)(=O)[O-])cc1` the Potency was “inactive”.
In the case of `Cc1cc(O)c2c(c1)C(=O)c1cc(O)cc(O)c1C2=O`, the Potency is reported as “inactive”.
For `O=C1Cc2cc(CCN3CCN(c4nsc5ccccc45)CC3)c(Cl)cc2N1`, the Potency was 5.16 µM (active).
For `O=c1cc(-c2ccc(O)cc2)oc2cc(O)cc(O)c12`, the Potency was “inactive”.
For `CC1=NN(c2cc(Cl)c(S(=O)(=O)O)cc2Cl)C(=O)C1N=Nc1ccc(S(=O)(=O)O)cc1` (configuration not stated), the Potency was “inactive”.
`CN(C)CC/C=C1\c2ccccc2Sc2ccc(Cl)cc21` was tested, and the Potency was “inactive”.
In the case of `C(=C(c1ccccc1)c1ccccc1)c1ccccc1`, the Potency is reported as “inactive”.
For `NC(=O)C1(N2CCCCC2)CCN(CCCN2c3ccccc3CCc3ccc(Cl)cc32)CC1`, the Potency was “inactive”.
`O=C1c2ccccc2C(=O)c2c(O)c(O)cc(O)c21` was tested, and the Potency was “inactive”.
In the case of `CN1CCCC(CC2c3ccccc3Sc3ccccc32)C1` (configuration not stated), the Potency is reported as 0.0015 µM (active).
With `CCOc1ccc2nc3cc(N)ccc3c(N)c2c1` the Potency was “inactive”.
For `CC1=NN(c2ccc(S(=O)(=O)O)cc2)C(=O)C1N=Nc1ccccc1` (configuration not stated), the Potency was “inactive”.
In the case of `Nc1ccc(N)c2c1C(=O)c1ccccc1C2=O`, the Potency is reported as “inactive”.
With `COc1cc([N+](=O)[O-])ccc1N` the Potency was “inactive”.
With `Cc1c(C(=O)NN2CCCCC2)nn(-c2ccc(Cl)cc2Cl)c1-c1ccc(Cl)cc1` the Potency was “inactive”.
With `CC(C)C(OC(=O)c1ccccc1)C(C)(C)COC(=O)c1ccccc1` (configuration not stated) the Potency was “inactive”.
With `CN(C)C(=O)NC1(c2ccccc2)CCN(CCC[C@]2(c3ccc(Cl)c(Cl)c3)CCCN(C(=O)c3ccccc3)C2)CC1` the activity, negative = inhibition was -18.4% [at 12.6 µM].
In the case of `O=C1CCCCCN1SSN1CCCCCC1=O`, the Potency is reported as “inactive”.
For `CC(COc1ccc(C(C)(C)C)cc1)OS(=O)OCCCl` (configuration not stated), the Potency was “inactive”.
For `Cc1onc(-c2c(Cl)cccc2Cl)c1C(=O)N[C@@H]1C(=O)N2[C@@H]1SC(C)(C)[C@@H]2C(=O)O`, the Potency was “inactive”.
With `Cc1ccc(N/N=c2\c(=O)cc/c(=N\Nc3ccc(S(=O)(=O)O)cc3)c2=O)c(C)c1` the Potency was “inactive”.
With `CCCCC(CC)CN1CN(CC(CC)CCCC)CC(C)(N)C1` (configuration not stated) the Potency was “inactive”.
